Records with an inconclusive call do not appear. Activity calls are given as the source filed them. The calls were made as follows, unless noted: active = hit-call score of the fitted dose curve at least 0.9, where 1 is the maximum; inactive = score below 0.9.
Experiments:
[1] = ATG_TCF_b_cat_CIS: Attagene CIS-FACTORIAL HepG2 Assay for human T-Cell-Factor with beta-catenin (TCF/b-cat) (AID 2282965); details: HepG2 TCF/beta-catenin cis-reporter transcription, actives raise or lower the signal
Summary of the method: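 In this cis-format system, transfected HepG2 cells report endogenous transcription factor activity. Readout after 24 h exposure is reporter transcript abundance from RT-PCR and capillary electrophoresis, analysed for gain or loss of signal versus DMSO.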

[2] = ATG_TAL_CIS: Attagene CIS-FACTORIAL HepG2 Assay for human TAL Basal Promoter (AID 2282966); details: HepG2 Attagene cis-factorial TAL promoter reporter; actives raise or lower the signal;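 also: background control endpoint measuring basal TAL promoter reporter mRNA not a specific factor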
Summary of the method: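 Steps: transfect HepG2 with multiple reporter transcription units; dose 24 h; isolate RNA, reverse-transcribe, PCR-amplify, label with 6-FAM, digest with HpaI; resolve by capillary electrophoresis. Bidirectional fitting against DMSO baseline.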

[3] = ATG_VDRE_CIS: Attagene CIS-FACTORIAL HepG2 Assay for human Vitamin D Receptor Element (VDRE) (AID 2282968); details: HepG2 VDRE cis-reporter transcription, actives raise or lower the signal
Summary of the method: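 RT-PCR/CE readout of reporter mRNA; HepG2, transient transfection, 24 h dosing; DMSO baseline; bidirectional analysis.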

[4] = biological target: Nuclear receptor subfamily 1 group I member 3 (Homo sapiens) (UniProt Q14994); assay: ATG_CAR_TRANS: Attagene TRANS-FACTORIAL HepG2 Assay for human Constitutive Androstane Receptor (CAR) (AID 2282969; active = hit-call score of the fitted dose curve at least 0.9, where 1 is the maximum;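 also: activators raise reporter mRNA above DMSO so AC50 marks induction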); details: HepG2 Attagene TRANS-FACTORIAL CAR reporter
Sequence of Nuclear receptor subfamily 1 group I member 3 (Homo sapiens) (Q14994 whole entry, looked up, the tested form may be a part): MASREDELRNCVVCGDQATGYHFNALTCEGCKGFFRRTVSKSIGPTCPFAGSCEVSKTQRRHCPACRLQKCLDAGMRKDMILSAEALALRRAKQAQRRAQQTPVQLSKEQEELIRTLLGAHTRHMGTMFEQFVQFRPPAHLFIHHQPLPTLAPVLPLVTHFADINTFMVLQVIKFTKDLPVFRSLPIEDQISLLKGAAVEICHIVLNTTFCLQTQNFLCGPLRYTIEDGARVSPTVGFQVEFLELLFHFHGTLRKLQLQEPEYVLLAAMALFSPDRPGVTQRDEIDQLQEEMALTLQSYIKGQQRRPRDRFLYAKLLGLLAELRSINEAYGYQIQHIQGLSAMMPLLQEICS
Summary of the method: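 HepG2 cells transiently transfected with multiplexed GAL4-UAS reporter units expressing chimeric NR-Gal4 proteins; compound exposure 24 h. Reporter mRNA measured by RT-PCR, 6-FAM labelling, HpaI digestion and capillary electrophoresis; gain-of-signal fitted against DMSO baseline.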

[5] = biological target: Estrogen receptor (Homo sapiens) (UniProt P03372); assay: ATG_ERa_TRANS: Attagene TRANS-FACTORIAL HepG2 Assay for human Estrogen Receptor alpha (ERa) (AID 2282970; active = hit-call score of the fitted dose curve at least 0.9, where 1 is the maximum); details: HepG2 Attagene TRANS ERa GAL4 reporter, mRNA
Sequence of Estrogen receptor (Homo sapiens) (P03372 whole entry, looked up, the tested form may be a part): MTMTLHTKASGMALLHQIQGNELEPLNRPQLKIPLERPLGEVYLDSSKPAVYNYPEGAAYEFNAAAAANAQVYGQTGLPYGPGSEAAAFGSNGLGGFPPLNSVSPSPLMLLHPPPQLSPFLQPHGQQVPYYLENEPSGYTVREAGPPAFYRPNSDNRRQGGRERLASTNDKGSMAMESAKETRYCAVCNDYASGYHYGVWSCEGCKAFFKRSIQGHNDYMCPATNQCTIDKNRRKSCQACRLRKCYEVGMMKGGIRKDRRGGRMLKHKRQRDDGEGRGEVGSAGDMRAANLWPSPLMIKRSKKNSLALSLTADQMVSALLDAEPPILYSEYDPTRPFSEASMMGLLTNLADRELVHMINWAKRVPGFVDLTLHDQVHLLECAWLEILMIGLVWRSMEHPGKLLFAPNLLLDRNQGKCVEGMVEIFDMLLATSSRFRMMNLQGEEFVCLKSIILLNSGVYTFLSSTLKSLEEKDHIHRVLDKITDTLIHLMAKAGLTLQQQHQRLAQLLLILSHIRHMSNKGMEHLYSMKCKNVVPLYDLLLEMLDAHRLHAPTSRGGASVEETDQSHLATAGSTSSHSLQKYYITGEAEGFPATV
Summary of the method: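 Multiplexed cell-based reporter format in HepG2: chimeric ERa-Gal4 protein drives GAL4-UAS reporter transcription. Fluorescent reporter mRNA quantified by capillary electrophoresis 24 hours after dosing; endpoint fitted as signal gain against DMSO.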

[6] = biological target: X-box-binding protein 1 (Homo sapiens) (UniProt P17861); assay: ATG_Xbp1_CIS: Attagene CIS-FACTORIAL HepG2 Assay for human X-box Binding Protein 1 (XBP1) (AID 2282972); details: HepG2 XBP1 cis-element reporter, Attagene multiplex; actives raise or lower the signal
Sequence of X-box-binding protein 1 (Homo sapiens) (P17861 whole entry, looked up): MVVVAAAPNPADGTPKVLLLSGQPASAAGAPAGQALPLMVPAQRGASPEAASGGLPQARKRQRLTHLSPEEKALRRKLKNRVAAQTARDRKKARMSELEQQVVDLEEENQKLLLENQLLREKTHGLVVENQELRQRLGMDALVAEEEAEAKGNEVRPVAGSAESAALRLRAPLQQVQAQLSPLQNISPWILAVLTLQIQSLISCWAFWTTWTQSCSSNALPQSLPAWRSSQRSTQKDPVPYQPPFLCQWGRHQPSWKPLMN
Summary of the method: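 HepG2 cells transiently transfected with multiple cis-element reporter units report endogenous TF activity; 24 h exposure, then reporter mRNA measured by RT-PCR, 6-FAM labelling, HpaI digestion and capillary electrophoresis. Bidirectional fitting versus DMSO.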

[7] = ATG_TGFb_CIS: Attagene CIS-FACTORIAL HepG2 Assay for human Transforming Growth Factor (TGF) (AID 2282967); details: HepG2 Attagene CIS TGFb reporter, mRNA transcription; actives raise or lower the signal
Summary of the method: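 Endogenous TGFB1-linked transcription factor activity read as reporter mRNA via RT-PCR and capillary electrophoresis, 24 h after dosing transiently transfected HepG2 cells. Gain or loss of signal fitted relative to DMSO.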

[8] = ATG_M_19_TRANS: Attagene TRANS-FACTORIAL HepG2 Assay for M19 Transcription Factor (Internal Marker) (AID 2282974; active = hit-call score of the fitted dose curve at least 0.9, where 1 is the maximum); details: HepG2 Attagene TRANS-FACTORIAL M19 internal marker reporter
Summary of the method: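 Background-control readout: after 24 h chemical exposure of transfected HepG2 carrying GAL4-driven reporter units, RNA was reverse-transcribed, amplified, fluorescently labeled and sized by capillary electrophoresis; gain-of-signal fit against DMSO.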

[9] = ATG_GAL4_TRANS: Attagene TRANS-FACTORIAL HepG2 Assay for GAL4 (Internal Marker) (AID 2282976; active = hit-call score of the fitted dose curve at least 0.9, where 1 is the maximum); details: HepG2 Attagene TRANS GAL4 internal marker reporter
Summary of the method: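 Liver HepG2 line bearing multiplexed GAL4-UAS reporter constructs; 24 h chemical treatment. Transcripts were quantified as fluorescent fragments on capillary electrophoresis after RT-PCR and HpaI cut, with activity fitted upward from DMSO.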

[10] = biological target: Steroid hormone receptor ERR1 (Homo sapiens) (UniProt P11474); assay: ATG_ERRa_TRANS: Attagene TRANS-FACTORIAL HepG2 Assay for human Estrogen-Related Receptor alpha (ERRa) (AID 2282971; active = hit-call score of the fitted dose curve at least 0.9, where 1 is the maximum); details: HepG2 Attagene TRANS reporter, ERRa transactivation
Sequence of Steroid hormone receptor ERR1 (Homo sapiens) (P11474 whole entry, looked up, the tested form may be a part): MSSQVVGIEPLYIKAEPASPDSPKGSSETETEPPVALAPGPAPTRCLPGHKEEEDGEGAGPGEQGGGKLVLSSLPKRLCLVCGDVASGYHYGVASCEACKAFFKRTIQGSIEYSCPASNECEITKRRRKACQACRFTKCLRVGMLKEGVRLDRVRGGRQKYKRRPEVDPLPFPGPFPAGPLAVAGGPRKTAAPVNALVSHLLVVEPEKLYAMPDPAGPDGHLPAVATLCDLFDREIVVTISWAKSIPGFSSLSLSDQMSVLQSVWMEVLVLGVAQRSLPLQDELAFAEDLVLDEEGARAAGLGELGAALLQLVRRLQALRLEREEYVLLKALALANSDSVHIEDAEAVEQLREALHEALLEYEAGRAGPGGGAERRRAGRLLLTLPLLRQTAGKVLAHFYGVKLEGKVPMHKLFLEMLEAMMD
Summary of the method: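 Signal gain relative to DMSO for an ERRa-Gal4 chimeric receptor, read as reporter mRNA by RT-PCR/capillary electrophoresis. Human HepG2 liver cells, transient multiplex reporter transfection, 24 h chemical exposure.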

Measured: AC50

CC1=CC(C)C(C=O)C(C)C1 (stereo unspecified) (tested in a mixture with another compound)
active: [3] 28.8 µM
inactive: [1] | [2] | [4] | [5] | [6]

CCCCCCCC1CCCC1=O (stereo unspecified)
inactive: [1] | [2] | [7] | [5] | [6]

CC(CCO)CC(C)(C)C (stereo unspecified)
inactive: [1] | [2] | [7] | [5] | [6] | [8]

C=C(C)C(=O)OCCC[Si](OC)(OC)OC
inactive: [1] | [2] | [7] | [5] | [6] | [8]

NS(=O)(=O)c1cc(C(=O)O)c(NCc2ccco2)cc1Cl
inactive: [1] | [2] | [7] | [6] | [9]

CCCC1CCOC(C)S1 (stereo unspecified)
not listed: [3] | [4] | [10]
inactive: all other assays above

C1CCCNCC1
not listed: [3] | [5] | [10]
inactive: all other assays above

Nc1ccn([C@H]2CC[C@@H](CO)O2)c(=O)n1
inactive: [1] | [2] | [7] | [6]

OCC=Cc1ccccc1
inactive: [1] | [2] | [7] | [6] | [8]

CC(=O)N(C)C
inactive: [1] | [2] | [7] | [10] | [6] | [8]

CCO[Si](CCC#N)(OCC)OCC
inactive: [1] | [2] | [7] | [5] | [6] | [9]

CC1(C)CC(N)CC(C)(CN)C1 (stereo unspecified)
inactive: [1] | [2] | [7] | [5] | [6]

CNC(=C[N+](=O)[O-])NCCSCc1ccc(CN(C)C)o1
inactive: [1] | [2] | [6] | [8] | [9]

C=CCOCC(O)CO (stereo unspecified)
inactive: [1] | [2] | [6] | [9]

CCCCCC(=O)O[C@]1(C(C)=O)CC[C@H]2[C@@H]3CCC4=CC(=O)CC[C@]4(C)[C@H]3CC[C@@]21C
active: [2] 13.4 µM | [3] 61.2 µM
inactive: [1] | [6] | [8] | [9]

CCCC(O)C(CC)CO (stereo unspecified)
inactive: [1] | [2] | [6]

O=C(O)CS
inactive: [1] | [2] | [10] | [6] | [8]

CC/C=C\CCOC(C)OCC (stereo unspecified)
inactive: [1] | [2] | [4] | [5] | [6]

CCCCCC1C(=O)CCC1CC(=O)OC (stereo unspecified)
inactive: [1] | [2] | [3] | [5] | [6]

CC(C)(CO)CO
inactive: [1] | [2] | [10] | [6] | [8]

CCC(=O)OC(C)(C)C1CC=C(C)CC1 (stereo unspecified)
active: [5] 78.3 µM
not listed: [3] | [7] | [10]
inactive: all other assays above

COC(=O)C(C)Oc1ccc(Oc2ncc(C(F)(F)F)cc2Cl)cc1 (stereo unspecified)
active: [3] 42.8 µM
not listed: [7] | [8] | [10]
inactive: all other assays above

O=C1OC2(c3ccc(O)cc3Oc3cc(O)ccc32)c2ccccc21
inactive: [1] | [2] | [3] | [6] | [8]
active: [5] 27.7 µM

NNC(=O)OCc1ccccc1
not listed: [4] | [7] | [9]
inactive: all other assays above

NC(=O)c1c(Cl)cccc1Cl
inactive: [1] | [2] | [3] | [5] | [10] | [6]

CCCCCCCCCOS(=O)(=O)O
inactive: [1] | [2] | [6]
active: [5] 20.1 µM

CCOC(=O)CCCCCCCCC(=O)OCC
inactive: [1] | [2] | [3] | [5] | [6] | [8]

[Na+]
inactive: [1] | [2] | [6] | [8] | [9]

Cc1cc(N)n(-c2ccccc2)n1
inactive: [1] | [2] | [3] | [4] | [10] | [6]

CC(=O)OC/C=C(C)/C=C/C=C(C)/C=C/C1=C(C)CCCC1(C)C
inactive: [2] | [5] | [6] | [8] | [9]
active: [1] 100 µM | [3] 0.946 µM

NC(=O)c1cccnc1
inactive: [1] | [2] | [3] | [5] | [6] | [8]

c1ccc(Cc2ccccc2)cc1
not listed: [4] | [7] | [10]
inactive: all other assays above

O=C(O)C1=NN(c2ccc(S(=O)(=O)O)cc2)C(=O)C1
inactive: [1] | [2] | [5] | [6] | [8] | [9]

CCCc1ccc(N)cc1
not listed: [4] | [7] | [10]
inactive: all other assays above

CC(C)COC(=O)c1ccccc1
inactive: [1] | [2] | [5] | [6]

CN1CCc2cccc3c2[C@H]1Cc1ccc(O)c(O)c1-3
active: [2] 8.44 µM
inactive: [1] | [5] | [6]

CC/C(=C(\c1ccccc1)c1ccc(OCCN(C)C)cc1)c1ccccc1
inactive: [1] | [2] | [6] | [8] | [9]

CC(C)(O)C(=O)c1ccc(OCCO)cc1
inactive: [1] | [2] | [6]

CC(O)CN (stereo unspecified)
not listed: [3] | [4] | [7]
inactive: all other assays above

C=C(C)CCCC(C)CCO (stereo unspecified)
inactive: [1] | [2] | [5] | [6] | [8] | [9]

CCC(=O)OC/C=C(\C)CCC=C(C)C
inactive: [1] | [2] | [5] | [6] | [8] | [9]

CC(C)OB(OC(C)C)OC(C)C
not listed: [5] | [7] | [10]
inactive: all other assays above

CC(O)COCC(C)O (stereo unspecified)
inactive: [1] | [2] | [5] | [6] | [8] | [9]

CCCCC/C=C\C=C\C(=O)OCC
inactive: [1] | [2] | [3] | [5]
active: [6] 61.1 µM

CCCO
inactive: [1] | [2] | [3] | [6] | [8] | [9]

CC1=CC[C@@H]2C[C@H]1C2(C)C
inactive: [1] | [2] | [3] | [6]

Nc1ccc(O)c(N)c1
inactive: [1] | [2] | [10] | [6] | [8]

— PubChem BioAssay (EPA / NIEHS)
